Among all 360,000 compounds or so, about 1,300 (0.36%) were called active. For the sample, actives were picked, then their nearest neighbours and some compounds at random. Unmarked numbers belong to inactive results.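 How the source made its calls: active means corrected activity change at or below -50% at 5 µM; inactive means the rest.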
Experiment: KKLEB cell viability reduction – uHTS, fluorescence assay plates, cytotoxicity control for CF NF-kB inhibitor project, primary screen (AID 602141)
Conditions: KKLEB CF airway cells viability, ATPlite luminescence, overnight; at 5 µM; hits give low values; cells stimulated with P. aeruginosa culture filtrate

Row | SMILES | activity change (cytotoxicity)
1 | COc1ccc(C(CCN(Cc2ccc(OC)c(OC)c2)C(=O)CCl)c2ccccc2)cc1 (stereo not given) | -76.9% (active)
2 | COc1ccc(/C=C/C(=O)NC(=S)N2CCCC(C(N)=O)C2)cc1 (stereo not given) | -10.3%
3 | O=S(=O)(O)CCN1CCOCC1 | -2.1%
4 | CC(=O)N(CN1C(=O)C2CC=CCC2C1=O)c1cccc(Cl)c1 (stereo not given) | 8.7%
5 | COC(=O)/C=C\C(=O)Nc1cccc([N+](=O)[O-])c1 | -64.1% (active)
6 | CCOc1ccc(C(=O)NC(C(=O)NCc2ccccn2)C(C)C)cc1 (stereo not given) | -1.5%
7 | Cc1ccc(CS(=O)(=O)c2ncc(Cl)c(C(=O)Nc3nnc(C)s3)n2)cc1 | -93.7% (active)
8 | Cn1c(SCC(=O)Nc2ccc(Br)cc2F)nnc1-c1ccco1 | -9.6%
9 | O=C(NCC(=O)N1CCN(c2ccccc2F)CC1)c1cccs1 | 10.7%
10 | c1csc(CN2CCN(Cc3cccs3)C2c2cccs2)c1 | 0%
11 | COC(=O)c1ccccc1NC(=O)c1cncc(Br)c1 | 16%
12 | O=C(C=CC(=O)Nc1ccc(F)cc1F)Nc1ccc(F)cc1F | -11%
13 | Fc1ccc(OCc2nn3c(Cn4nnc5ccccc54)nnc3s2)cc1 | -11.4%
14 | CN(C(=O)Nc1ccc(Cl)cc1)n1cnc2ccccc2c1=O | 6.1%
15 | COc1cc(NS(=O)(=O)c2ccc(NC(=S)NC(=O)c3ccc(Br)cc3)cc2)ncn1 | 1%
16 | CCCCn1c(N)c(N(CC(C)C)C(=O)CN(C)S(=O)(=O)c2ccc(F)cc2)c(=O)[nH]c1=O | 1.7%
17 | Cc1ccc(-c2cn3cc(C)ccc3n2)cc1 | -61.7% (active)
18 | COc1ccc(C(CC(=O)Nc2ccc(C)cc2)NC(=O)C(F)(F)F)cc1 (stereo not given) | 6.9%
19 | O=C(Nc1ccncc1)c1c(F)cccc1F | -51.3% (active)
20 | COC(=O)C1CCCCN1C(=O)c1ccc(OC2CCN(C(C)=O)CC2)c(OC)c1 (stereo not given) | 2.5%
